Screen size: about 300,000 compounds; about 37,000 (12%) were called active. The list comes from a sample in which actives are over-represented; it also holds similar structures and randomly drawn compounds. A number with no mark means an inactive call. Rule as the data show it: active = max response mostly above about 13% (no sharp cut-off); inactive = mostly below about 14%.

From PubChem BioAssay AID2314 (National Center for Advancing Translational Sciences (NCATS), 2010) come the findings set out here.

The nature of this experiment: Cycloheximide Counterscreen for Small Molecule Inhibitors of Shiga Toxin. Also: read at 38.3 µM for the half of the compounds with a filed dose; 0% is about no effect. Conditions: cell reporter, cycloheximide protein synthesis inhibition counterscreen; active compounds read high. For orientation: A counterscreen serves to expose hits that act by an unwanted route or on another target.
`COc1ccccc1CN1CCN(C(c2ccccc2)c2ccccc2)CC1`: the max response is -1.72%.
On to `Cc1nnc(-c2ccc(Oc3ccc(C)c(C)c3)c([N+](=O)[O-])c2)o1`, for which the max response was 4.56%.
Next, `COC(=O)c1ccc2c(C(C)(C)O)c(C(C)(C)O)[nH]c2c1`: 14.2% (active).
For `CCOC(=O)Nc1ccc(S(=O)(=O)N(C)C(C)C)cc1` the value was 2.33%; for `COc1ccccc1N(C)C(=O)c1cc(S(=O)(=O)N2CCc3ccccc32)cn1C`, 0.704%; for `COc1ccc(C(CNCC(=O)Nc2ccccc2F)N(C)C)cc1` (centres undefined), -2.53%.
Next, `COCCNC(=O)c1ccc2c(c1)ncn2-c1ccc(C)c(Cl)c1`: -2.44%; `O=C(OCc1ccc(-c2ccccc2)cc1)c1cccc(O)c1`: 57.7% (active); `COc1ccc(OC)c(S(=O)(=O)n2c([N+](=O)[O-])cnc2C)c1`: 1.29%.
For the compound `CN(C)/C=C/C(=O)c1ccccc1F`, the max response is 5.51%.
`O=C(CN1C(=O)S/C(=C\c2ccccc2Cl)C1=O)NC1C=CS(=O)(=O)C1` (centres undefined): the max response is 1%.
For `Cc1occc(=O)c1OCc1c(Cl)cccc1Cl` the value was 0.434%.
Regarding `CC(=O)OCC(NC(=O)C(Cc1ccccc1)NC(=O)OC(C)(C)C)C1OC(n2ccc(=O)[nH]c2=O)C(OC(C)=O)C1OC(C)=O` (centres undefined), the max response was 10.7%.
Next, `Cc1nc(N)nc(SCc2ccc([N+](=O)[O-])cc2)c1N`: -1.9%; `CCc1ccc(CNC(=O)C2CCN(c3nnc(C)c4c(C)n(-c5ccc(C)cc5)nc34)CC2)cc1`: -4.27%; `c1ccc(CN=C2Nc3ccccc3CS2)nc1`: 36.1% (active).
For `COc1cc(OC)cc(C(=O)NCCSCc2ccc(Cl)cc2)c1` the value was 11.2%; for `O=C1/C(=C\c2cccnc2)CN(Cc2ccccc2)C/C1=C\c1cccnc1`, 7.45%; for `CSCCC(NS(=O)(=O)c1ccc(C)cc1)C(=O)NCCc1c[nH]c2ccccc12` (centres undefined), -3.49%.
For `CC(=O)c1cc(C#N)c(N2CCCCC2)nc1C` the value was 2.13%; for `Cc1onc(-c2ccccc2)c1C(=O)N1CCN(S(=O)(=O)c2ccccc2C(F)(F)F)CC1`, 10.2%; for `Cc1ccc(N/C=C/C(=O)c2ccccc2)cc1C`, 45.6% (active).
As for `O=C(NNC(=S)NC1CC2CCC1C2)c1ccc(Cl)cc1` (centres undefined), the max response is 11.9% (active).
For `COc1cc(/C=N/NC(=O)c2ccoc2C)ccc1OCCN1CCCCC1` the value was 15.6%; for `COc1ccc(CCOC(=O)CNC(=O)c2ccc(Cl)cc2Cl)cc1`, 7.31%.
For `CC(NC(=O)c1ccco1)C(=O)Nc1nc(-c2ccccn2)cs1` (centres undefined) the value was -2.97%.
For `CCOC(=O)N1CCN(C(=S)Nc2ccc(C)cc2C)CC1` the value was -5.54%; for `Cc1onc(C(=O)Nc2ccc3c(c2)OCO3)c1[N+](=O)[O-]`, 30.6% (active); for `COc1cccc(CNC(=O)CN(C)S(=O)(=O)c2ccc3c(c2)c(=O)n(C)c(=O)n3C)c1`, -2.54%.
Turning to `COc1ccc(-c2cc(C(=O)NC(Cc3c[nH]c4ccccc34)C(=O)O)c(C)o2)cc1OC` (centres undefined), the max response is 32.9% (active).
For `CCc1cccc(CC)c1NC(=S)NCc1ccc2[nH]c(C)cc2c1` the value was -2.68%; for `CC(C)[C@@H](NC(=O)OC(C)(C)C)C(=O)NCC1CCC(C(=O)N[C@@H](Cc2ccccc2)C(=O)O)CC1` (some centres undefined), -1.77%; for `CCOc1cc(NC(=O)CCl)c(OCC)cc1NC(C)=O`, -3.13%.
Next, `Cc1[nH]n(-c2ccc(Cl)cc2)c(=O)c1/C=N/n1c(C)nc2ccccc2c1=O`: -2.58%; `COc1ccc(-c2csc(-c3cccs3)n2)cc1OC`: 59.6% (active).
For the compound `CN1CCN(CCCCOc2cccc3ccccc23)CC1`, the max response is 2.51%.
With `CC(=O)N1CC(C)c2scc(C)[n+]2-c2ccccc21` (centres undefined), the max response is -4.21%.
As for `Cc1c(Cl)cccc1NC(=S)NCc1ccc2c(c1)OCO2`, the max response is -1.28%.
Next, `C/C(=C\C(=O)c1ccccc1)Nc1cccc(O)c1`: 29.3% (active); `O=c1cc(C(F)(F)F)[nH]c(=O)n1C1CCCCC1`: 6.49%; `Cc1cc(NC(=O)CSc2nnnn2-c2ccc(F)cc2)no1`: -1.5%.
As for `Cc1cnc(C)c(N2CCN(C(=O)C3CCC(=O)N(CCc4cccc(F)c4)C3)CC2)n1` (centres undefined), the max response is -0.816%.
Next, `CC1CCN(C(=O)Cn2nnnc2CN2CCOCC2)CC1`: -2.13%; `S=C(NCCc1ccccc1)NCC1CCCO1` (centres undefined): 29.4% (active).
Turning to `Cc1cc2c(c(=O)n1C)C(C(C)C)C(C#N)=C(N)O2` (centres undefined), the max response is -2.6%.
Next, `COc1ccc(C2=NN(C(C)=O)C(c3ccccc3)C2)cc1` (centres undefined): 20.9% (active); `Cc1ccc(N(C(=O)CNC(=O)c2ccco2)C(C(=O)NC2CCCC2)c2ccncc2)cc1` (centres undefined): -1.23%.
On to `COCCCNC(NC(=O)c1ccc(C)cc1)C(Cl)(Cl)Cl` (centres undefined), for which the max response is 0.737%.
Next, `COc1ccccc1S(=O)(=O)c1c(C)cc(C)[nH]c1=O`: -6.18%; `Cn1c(/C(C#N)=C2/CCCCCN2)nc2ccccc21`: 9.03%; `COc1ccnc2c1c(=O)n(Cc1cccc(F)c1)c(=O)n2C`: 6.46%.
For `CN(CC(=O)Nc1c(Cl)cccc1Cl)C(=O)c1ccncc1` the value was -0.763%.
For `COc1cc(S(=O)(=O)N2CCN=C2c2ccccc2)ccc1Cl` the value was 3.04%; for `CCOC(=O)c1cc2ccccc2n1CC(=O)c1ccccc1`, 1.26%.
Regarding `O=C(c1cc2sccc2n1Cc1ccc(F)cc1)N1CCc2ccccc21`, the max response is 16.9% (active).
For the compound `COc1ccc(NC(=S)N2CCCC(CO)C2)c(OC)c1` (centres undefined), the max response was -1.58%.
For `Cc1ccc(C(=O)Nc2cccc3ncccc23)cc1[N+](=O)[O-]` the value was 9.95%; for `COc1ccc(C(=O)N(C)CC(O)c2ccccc2)cc1OC1CCN(C(C)=O)CC1` (centres undefined), 3.8%; for `O=C(NCCOc1ccccc1)c1ccccc1`, 68.1% (active).
